Test results reported in the supplement of paper PMC12632987.

T1: USP38, Q8NB14
T1 chain: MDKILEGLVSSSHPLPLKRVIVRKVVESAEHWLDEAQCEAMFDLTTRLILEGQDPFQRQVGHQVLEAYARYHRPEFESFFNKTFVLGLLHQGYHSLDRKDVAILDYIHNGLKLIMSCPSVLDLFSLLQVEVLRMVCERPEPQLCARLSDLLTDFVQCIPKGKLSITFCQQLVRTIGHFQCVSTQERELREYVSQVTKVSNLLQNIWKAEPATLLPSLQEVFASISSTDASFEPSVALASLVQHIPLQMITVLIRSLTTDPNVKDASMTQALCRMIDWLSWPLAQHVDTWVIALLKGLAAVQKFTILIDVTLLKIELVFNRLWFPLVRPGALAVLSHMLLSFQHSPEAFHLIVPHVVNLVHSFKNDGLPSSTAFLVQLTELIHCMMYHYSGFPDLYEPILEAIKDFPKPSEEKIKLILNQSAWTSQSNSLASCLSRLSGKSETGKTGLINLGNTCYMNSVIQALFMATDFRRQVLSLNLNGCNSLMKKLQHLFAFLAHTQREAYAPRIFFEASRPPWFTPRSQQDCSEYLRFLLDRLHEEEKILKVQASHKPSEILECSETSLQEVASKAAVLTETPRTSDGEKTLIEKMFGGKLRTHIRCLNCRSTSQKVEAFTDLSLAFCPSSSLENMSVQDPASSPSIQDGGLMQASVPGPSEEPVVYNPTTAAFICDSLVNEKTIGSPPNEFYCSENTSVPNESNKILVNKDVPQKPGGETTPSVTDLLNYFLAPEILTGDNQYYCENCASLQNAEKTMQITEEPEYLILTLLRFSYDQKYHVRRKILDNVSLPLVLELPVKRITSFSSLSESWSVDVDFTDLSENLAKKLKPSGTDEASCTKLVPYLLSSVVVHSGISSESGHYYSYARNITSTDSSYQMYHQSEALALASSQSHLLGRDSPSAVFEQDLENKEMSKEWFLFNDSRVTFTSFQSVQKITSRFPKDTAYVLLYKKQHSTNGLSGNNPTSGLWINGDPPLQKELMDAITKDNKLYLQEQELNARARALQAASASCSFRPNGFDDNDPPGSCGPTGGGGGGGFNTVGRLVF


Molecular target: T1, USP38, Q8NB14
Assay: median log2 fold change of GCK-ALFA target abundance (FLAG IP / Myc IP barcode read proportion) (log2 ratio); each designed protein is fused to an ALFA-tag nanobody in HEK293 cells to bring the named protein to FLAG-tagged glucokinase (GCK); Myc marks an untargeted standard; higher = target protein stabilised (more abundant)
Details: target protein: 3xFLAG-MCP-GCK-ALFA reporter; HEK293 landing pad (RPLP)
Procedure, shortened: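 Sequencing of reverse-transcribed, amplified circular RNA barcodes from anti-FLAG and anti-Myc immunoprecipitates provided the readout for an ALFA-nanobody-fused binder library recombined into HEK293 landing-pad cells. Those cells were induced with 2 μg mL^−1 doxycycline, transfected with a plasmid expressing a FLAG-tagged target and a Myc-tagged standard, and lysed after 48 h. Target abundance is the per-binder median log2 ratio of FLAG to Myc barcode read proportions. Only barcodes at a proportion of ≥10^−7 in both replicates and binders with ≥3 barcodes per replicate were kept, with a 10^−6 pseudocount added before the two replicates were pooled.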

Binder	median log2 fold change
usp_38_diff_out_1_162_37 (protein) RAEELLERLREHTERLRRLVEEAKRRLDTLSAEELRAMADELADAIAETDELIREARRLMVDLDPERREEARRAIEEARRAADEAVEVYEQLVLRSIELE	0.216
usp_38_diff_out_1_153_33 (protein) SKLEELKARVEALTAEAKALEKEAKALIESGKATREKVDALADRLGALAVELRELRSEAAESGEYYKELKPLFDEANAALDAAVDALEKLGRLVFEKEAE	0.179
usp_38_diff_out_1_9_443 (protein) SVDDVIIEALEKALEDGLKELKELEKKAEKALKAGDKAQAEALLKRLIRNAEGLIAAAKDAIKLAKKAGLEERAKRLEEMLKEAEKLLEEAKKKLKELKA	0.0775
usp_38_diff_out_1_153_30 (protein) SELEELEKEIKKITEEAKKLKKEAEELIKSGKATREKVDKLADELGKLAVRLREIRSKAAESGDYYKKLKPLFKEAEKALNEAVDALEKAGRLVFEKEAE	-0.0674
usp_38_diff_out_20_123_454 (protein) SEELRKEAEELLRRAEQLLENAEQILKFVKAGVLSLEKVEEHIKFIEEHIKYLEEKLKELKKKDKSLKELLEKIEELIKKTKEVLKEIKEAVEKRKKEAA	0.308
usp_38_diff_out_1_162_43 (protein) DVEKVLEQAKELLEKAEKKIKEAEKALKEGKLEEAEKYLDEAWELLGQLAKLLREARRLRRELDPERQAEVTKKLKELNEKANKLIDKLTKLEEEVFLKK	-1.34
usp_38_diff_out_20_123_449 (protein) SEELRERAERLLRDAERLLENAKQILKFVEAGVLSEETVEAHIEMIEAHIEYIEREIERLRREDPSLAPLLERVERVLEEVKEVLEKIKEAAEKRKEEEK	0.117
usp_38_diff_out_20_123_447 (protein) SEELRARAERLLRQAEQLLENAEQILKFVKAGVLSKETQKAHIEFIESQIETIRREIERLRAEDPSLAELLARIEEVLRKVEETLEEIKKAVEKREKEEA	0.258
usp_38_diff_out_20_123_446 (protein) MEEARERAERLLERARQLLENAKQILKFVKAGVLSKETIESNIKFIESQIEYLERERERLREEHPELEELLEEIDRVLEETREVLKEIKAAAAAREAAEA	0.247
usp_38_diff_out_1_162_39 (protein) RLEELLEEARRAIEEARRLLEEAERAFKAGDLEEARRLLDRAADALGRAAQLLREARRLMRDLPPEEREKVREELDRLEEELDRLIDRYTELATRVFLAE	0.185
usp_38_diff_out_1_9_444 (protein) DVRREIAEALLEALERGLEELERLRARAEAALAAGDLARAEALLRRLVRNARGLEAAAEDLIEMAKEIGDEELARRAEEILERARRLREEAEARLAELAA	-0.00975
usp_38_diff_out_1_162_38 (protein) ELEELLKEAEEAIERARELLERAEEAFAAGDLETAERLLREAADELGRAAQLLREARRLLRELPPEEREKYRERLEELERELDELIDRYTALATEVFLAR	0.219
usp_38_diff_out_20_123_452 (protein) AAALRAEAEALLARAQQLLENAEQVLKFVKAGVLSEETVEEHIEMFEAHIEYLEAERARLAAEAPELAPLLAQIDEAIAKAKEVLEKIKEELEKRREEEE	0.438
usp_38_diff_out_1_153_34 (protein) SRLEELRKRVEEITKRAKELKKRAEELIESGEATLEKVDELADELGRLAVELREVRSEAAEDGDYYRELKPLFDEAEKALNEAVDALNEAGRLVFLKEAE	0.122
usp_38_diff_out_1_153_36 (protein) SELDELKARLDAITAEANALKAEINAAIEAGTMTREQVDAAWDRLGALAKELAEIRAKAAEKPELYPQLKPAIDAATAALNAAIDALNEAARLVFLREAE	0.22
usp_38_diff_out_1_162_40 (protein) ELEEVLREAREAIERARELLERAKEALEEGRLEEAERLLDEAADELGRAARLLREARRLLRELPPEEREKYREELEKLERELRELIDEYTELAREVFLRR	-0.209

Binder	median log2 fold change
usp_38_diff_out_1_153_29 (protein) SELEELKARVEKITKEAEALKKEAEKLIADGTATREKVDALADKLGALAVELREIKSKAAESGEYYKKLKPLFDKAEAALNEAVDALNRAATLVFEREAA	-0.161
usp_38_diff_out_20_123_455 (protein) SEELRERAERLLKRSKQLVENAKQILKFVKAGVLSEETVEEHIKFLEDLIKYFEEELERLKKEDPSLKELLEEVEAAIKEAKEVLKEIKEAAEKRKKEEE	0.12
usp_38_diff_out_1_162_48 (protein) EVEELLKKAKEKLKEAKELIKKAKEALKAGDLETAKKYLDKAWDLLGELAKLLREARRKMRELSPEERKKVRKELKKLEEEADKLIDELTKLETEVFLKE	-0.368
usp_38_diff_out_20_123_448 (protein) SEALRARAEELLRRAEQLLENAKQILKFVKAGVLSEETVESHIKMIESQIEYIRREIERLRAEDPSLAPLLEEVERVVREVEEVLEEIKKAVEERKKEKA	0.273
usp_38_diff_out_1_162_44 (protein) AVEETLAQLEEALERAERLIEEAERALEEGDLERARELLDEAADTLGRAAQLLREARRLSRELSPEERARVRERLRELNERLDELIDRLTELEREVFLRE	0.133
usp_38_diff_out_1_162_42 (protein) KLEELLEQAKRALAEAEELLERAEEALAAGRLEEARRYLDRAWDALGRLAQLLREARRLLRELSPEEREKARKQLKELEARADELIDRLVELEREVFLRE	-0.0981
usp_38_diff_out_1_153_35 (protein) SELDKLKAELADITAKANALKKEIEAAIKAGTMTREKVDAAWDELGALAKRLAEIRSKAAENPELYPKLKADIDAANAALDAAIDALNEAATKVFLKEAE	0.136
usp_38_diff_out_1_153_31 (protein) SELEELRERIERLTREARELEREARELIESGEATREKVDELADRLGRLAVELRELRSKAAESGEYYKELKPLFEEAEEALNRAVDALNEAGRLVFEREAE	0.15
usp_38_diff_out_1_162_45 (protein) KVEEVLEEAERLLEEAEKLIEAAEKALAAGDLETARKYLDEAWDKLGELAKLLREARRLRRELSPERQEEVRKRLRELEERADELIDRLTELETEVFLRE	-0.331
usp_38_diff_out_1_162_46 (protein) EVEKLLEEAEKLLEEAKELIEKAKEAFKEGKLEEAEKYLDEAADKLGQLAKLLREARRLRRELSPERQEEVRKRLRELEERANELIDEYTELETEVFLAK	-1.08
usp_38_diff_out_20_123_451 (protein) SEELRKEAEELLKRAKQLLENAKQILKFVKAGVLSEETIEAHIKMIESQIKYIEEKIKELREKDPSLKPLLEEVEKVVKEVKETLKEIKEAAEKRRKEKA	0.227
usp_38_diff_out_1_153_28 (protein) SKLEELKKRVEEITKEAKELKKEAEKLIKSGKATLEKVEELADKLGKLSVELREIRSEAAEDEEYYKELKPLFKEAEKALNEAVDALEKAGRLVFEKMAE	-0.31
usp_38_diff_out_1_162_41 (protein) DIEKVLEQAQKALEEAEKLLKEAEKALKEGDLEEAEKYIRKAWDKLGQLAQLLREARRLLRELSPEERKKYREQLDKLEAKADELIDRLVKLEKEVFLKK	-0.214
usp_38_diff_out_1_153_32 (protein) SELEELKKKVEEITKKAKELKKEAEKLIADGTATLEKVDALADELGALAVELREIRSKAAESGDYYKKLKPLFDEANAALNEAVDALNRAGTLVFEREAE	-0.165
usp_38_diff_out_20_123_450 (protein) SEELREEAEELLRRAEQLLENSEQILKFVKAGVLSEETIKSHIEMIESQIKYIEEKIERLRKEDPSLEPLLEEVEKIREEVKKTLEEIKKAAEERKKEEA	0.529
usp_38_diff_out_20_123_456 (protein) MEKAKEEAEKLLRRAKQLVENAEQVLKFVKAGVLSEEKAEEYIKSFEEHIKYIEKEVKKLKKEYPELKELLEEVEKEIKKAKKVLKELKEAVEKRKKEEE	0.134
